Laboratory results reported in PubChem BioAssay (NCI).
This is part of a sample that, as a whole, favours compounds with a hit. Of some 83,000 tested, about 20% had one in any assay.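 Single-dose data. Exposure time 48 hours. Values below 10 considered active.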 Calls of active or inactive are those of the source.

What follows are molecules tested on MDA-MB-468 breast (assay: NCI-60 one-dose screen, 48 h (100 = growth as untreated, 0 = no growth, -100 = all killed)). Settings: 10 µM unless noted.
With `C#CCOc1ccc(/C=N\Nc2nc(-c3ccc(C)cc3)cs2)cc1OC` the growth was 70.7% (inactive). For `COc1ccc2[nH]cc(/C=C3/C(=O)Nc4ccc(F)cc43)c2c1`, the growth was 79.1% (inactive). `COc1ccc(-c2nc3sccn3c2/C=C/C(=O)c2c[nH]c3ccccc23)cc1` was tested, and the growth was 62.6% (inactive). With `CCCCCCCCCCOC(c1ccccc1)c1ccccc1` the growth was 92.1% (inactive). `O=C(Nc1ccc(Cl)cc1)Nc1ccccc1CNc1nc(Nc2ccc(OCCN3CCCC3)cc2)ncc1Cl` was tested, and the growth was -57.4% (active). With `COC1=C(Br)C(=O)C(OC)=C(Br)C1=O` the growth was 89.2% (inactive). `O=C1/C(=C/c2ccc(F)cc2)COc2ccc(O)c(O)c21` was tested, and the growth was -2.42% (active). With `CCOC(=O)c1c(NC(=S)Nc2ccc([N+](=O)[O-])cc2)sc2c1CCCCC2` the growth was 71.2% (inactive). For `O=c1cc(-c2ccccc2)nc2cc(-c3ccco3)[nH]n12`, the growth was -1.48% (active). For `COc1cc(-c2nc(C(=O)NCC(=O)O)nn2-c2ccc(Cl)cc2)cc(OC)c1OC`, the growth was 113% (inactive). For `CCCCCCCCCCC(C)Br` (stereo not given), the growth was 111% (inactive). For `COc1cc(Cl)cc(-c2nn(-c3cccc(NC(=O)c4ccc(Cl)c(Cl)c4)c3)cc2-c2ccncc2)c1`, the growth was 54.6% (inactive). `CNC(=O)c1cc(N2CCc3cc(NC(=O)Nc4ccc(Cl)c(C(F)(F)F)c4)ccc32)ccn1` was tested, and the growth was 57% (inactive). In the case of `N#Cc1cnn(C(=O)c2nn(-c3ccc(Cl)cc3)cc2O)c1N`, the growth is reported as 32.1% (inactive). In the case of `ON=C(C1CCCCC1)C1CCCCC1`, the growth is reported as 105% (inactive). `C=CCNCCN1C(=O)c2ccc3c4c(ccc(c24)C1=O)C(=O)N(CCNCC=C)C3=O` was tested, and the growth was -89.1% (active). In the case of `Oc1ccccc1-c1nnc(Cn2c(Cc3cccc4ccccc34)nc3ccccc32)o1`, the growth is reported as 105% (inactive). For `Nc1cc2c(cc1Br)-c1c(C(=O)O)cccc1C2O` (stereo not given), the growth was 74.6% (inactive). In the case of `CCCn1cnc2c(c1=N)C(c1ccc(F)cc1)c1sc3c(C)cccc3c1O2` (stereo not given), the growth is reported as -26.7% (active). `COc1ccc(OC)c(-c2c(C#N)c(-c3cccs3)nc3c2c(-c2ccccc2)nn3-c2ccccc2)c1` was tested, and the growth was 104% (inactive). In the case of `C=CCn1c2ccccc2c2c3c(c4c5ccccc5n(CC=C)c4c21)C(=O)N(O)C3=O`, the growth is reported as 24% (inactive). For `Cc1c2cc[nH]c(=O)c2c(C)c2c1[nH]c1ccc(OC(=O)c3ccccc3)cc12`, the growth was 12.6% (inactive). `CC(=O)c1cc2c(o1)C(=O)c1ccccc1C2=O` was tested, and the growth was -40% (active). `C[n+]1c2ccccc2c(Nc2ccc(NS(=O)(=O)CCCCN=C(N)N)cc2)c2ccc(N)cc21` was tested, and the growth was 39% (inactive). `CC(C)CCSc1nc(-c2ccc(F)cc2)c(C#N)c(N2CCCCC2)n1` was tested, and the growth was 104% (inactive).
